The values below come from PubChem BioAssay (NCI).

Where “and” joins values, the source holds several entries; their conditions need not be identical. Equal values may be shown once. This is part of a sample that, as a whole, favours compounds with a hit. Of some 83,000 tested, about 20% had one in any assay.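 Method: cells in 96-well plates; compound added at one concentration; 48 h incubation; percent growth measured; values under 10 scored active.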 A number with no mark means an inactive call. Calls of active or inactive are those of the source.

In this test the test system is OVCAR-4 ovarian. Description: NCI-60 one-dose screen, 48 h (100 = growth as untreated, 0 = no growth, -100 = all killed). To be noted: 10 µM unless noted.
`CCCCn1c(=O)c(C(=O)NCc2ccccc2Cl)c(O)c2ccccc21`: the growth is 82.4%. On to `O=C(NCCCN1CC1)Nc1cccc2ccccc12`, for which the growth was 105% and 114%. As for `Oc1cc(N2CC2)c(O)cc1N1CC1`, the growth was 18%. Take `CC12CCC3C4CCC(=O)C=C4CCC3C1CC1CC(=O)OC12` (configuration not stated): the growth is 103%.

Regarding `CCOP(=O)(OCC)C(=O)N(CC)CC`, the growth was 96.5%. Then `C#Cc1cccc(Nc2nc(Cl)nc3cc(NC(=O)CF)ccc23)c1`, with 108%; and `CC[C@H](C)[C@H](NC(=O)[C@H]1CCCCN1C)C(=O)N(C)[C@H](C(=O)NC12CC(C(=O)N[C@@H](Cc3ccccc3)C[C@H](C)C(=O)OC)(C1)C2)C(C)C`, with 90.8%.

For the molecule `CN1CCC2(CC1)C(C#N)C(=O)NC(=O)C2C#N` (configuration not stated), the growth is 97.3%. Turning to `CC12CCC3C(CCC4CC(O)CCC43C)C1CCC2=O` (configuration not stated), the growth was 108%. Then `C=CC[PH+](c1ccccc1)c1ccccc1.C=CC[PH+](c1ccccc1)c1ccccc1.[Pt+2].[S-]c1nc2ccccc2[nH]1.[S-]c1nc2ccccc2[nH]1`, with 4.93% (active); and `Cc1cc[c-]cc1.Fc1c[c-]c(-c2ccccn2)c(F)c1.[Pt+2].c1ccc([PH+](c2ccccc2)c2ccccn2)cc1`, with 57.1%; and `C=C[Se]CC(=O)/C=C/c1ccccc1`, with 95.3%. To `CCCCCCCCCCCCCCCCCC1OCC(COC(=O)O[C@@H](C(=O)O[C@H]2C[C@@]3(O)[C@@H](OC(=O)c4ccccc4)[C@@H]4[C@]5(OC(C)=O)CO[C@@H]5C[C@H](O)[C@@]4(C)C(=O)[C@H](OC(C)=O)C(=C2C)C3(C)C)[C@@H](NC(=O)c2ccccc2)c2ccccc2)O1` (some centres not stated) belongs 67.4%; to `CC1(C)C=Cc2c(ccc3c2[N+]([O-])=C2C3=C[C@@]34NC(=O)[C@]5(CCCN5C3=O)C[C@@H]4C2(C)C)O1`, 43.5%. As for `O=C(O)C1C(C(=O)O)C2(Cl)C(Cl)=C(Cl)C1(Cl)C2(Cl)Cl` (configuration not stated), the growth was 105% and 110%. For the molecule `CNC(=O)O/N=C(\SC)C(=O)N(C)C`, the growth is 119%. With `C[C@]12CCc3sc(Nc4ccc(F)cc4F)nc3C1=CC[C@@H]1[C@@H]2CC[C@]2(C)C(=O)CC[C@@H]12`, the growth was 66.7%. Then `N#CC(C#N)=C(C#N)C#N`, with 104%; and `N#CCC(=O)c1ccccc1`, with 109%. In the case of `O=C(O)c1ccc(=O)[nH]c1`, the growth is 111% and 106%. For the molecule `CC[C@H](C)[C@H](NC(=O)CN(C)C)C(=O)N(C)[C@H](C[C@@H](OC(C)=O)c1nc(C(=O)NC23C4C5C2C2C3C4C52C(=O)OC)cs1)C(C)C` (some centres not stated), the growth was 48.7%. As for `CNC(=O)Oc1ccc(Cl)cc1SSc1cc(Cl)ccc1OC(=O)NC`, the growth was 74.5%. Take `CC(=O)OC1CC2(O)C(CCC3(C)C(c4ccc(=O)oc4)CCC32O)C2(C)CCC(OC3OC(CO)C(O)C(O)C3O)C=C12` (configuration not stated): the growth is -64.4% (active). On to `Oc1ccc(O)c(Cl)c1`, for which the growth is 107% and 104%. For `CC(=O)Nc1nc2c(s1)C1=CC[C@H]3[C@@H]4CC[C@H](OC(C)=O)[C@@]4(C)CC[C@@H]3[C@@]1(C)CC2`, the growth was 69.4%. Consider `O=C(O)C(F)F`, for which the growth was 112%.

In the case of `CC[C@H](C)[C@H](NC(=O)C12CC(NC)(C1)C2)C(=O)N(C)[C@H](C[C@@H](OC(C)=O)c1nc(C(=O)N[C@@H](Cc2ccccc2)C[C@H](C)C(=O)OC)cs1)C(C)C`, the growth is 50.3%. Then `NC(=O)Oc1cc(OC(N)=O)cc(N(CCCl)CCCl)c1`, with 74.7%; and `CC[PH+](CC)CC.O=COC1OC([S-])C(OC=O)C(OC=O)C1OC=O.[Au+]` (configuration not stated), with -89.8% (active); and `CCOC(=O)c1ccccc1C(=O)OCC`, with 96.4%. Consider `C[C@@H]1C/C=C\C(=O)O[C@H](/C=C/C#C/C=C/C(C)(C)[C@@H](O)c2cccc(O)c2Br)[C@@H](C)/C=C/[C@H](C)C[C@H](OC(N)=O)C1`, for which the growth was 50.3%.

On to `Cc1c(C)c(N)c(C)c(C)c1N`, for which the growth was 75.6%. As for `Nc1ccc(P(=O)(O)O)cc1`, the growth is 90.7%. Then `OCCN=Cc1c[nH]c2ccccc12`, with 94%; and `S=P(SP(=S)(c1ccccc1)c1ccccc1)(c1ccccc1)c1ccccc1`, with 111%. Then `CN1CCc2cc3c(cc2C1O)OCO3` (configuration not stated), with 108%; and `Cc1cc(NC(=O)NCCCOc2ccc(N3C(N)=NC(N)=NC3(C)C)cc2Cl)ccc1S(=O)(=O)F`, with 34.5%.
